# Laboratory results taken from PubChem BioAssay AID2762 (National Center for Advancing Translational Sciences (NCATS), 2010).
# Inconclusive results are not listed. Unmarked numbers belong to inactive results. Calls of active or inactive are those of the source. The call rests on the fitted dose curve; in most records, active means well fitted inhibition curve with a large enough effect; inconclusive means small, poorly fitted or top-dose-only effect, or effect the other way; inactive means no such curve, though single readings can be large or run the other way.
# Target: Nuclear receptor ROR-gamma (Mus musculus) (UniProt P51450)
# Assay: Concentration response confirmation assay for inhibitors of ROR gamma transcriptional activity
# Details: Drosophila S2 Gal4-RORgamma UAS-luciferase, 20 h; series mostly up to 46.1 µM; activity change, negative = inhibition: at the top concentration
# How it was run: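 Stably transfected Drosophila Schneider cells are the test system, with ROR gamma fused to Gal4 and luciferase under UAS control; luminescence is read after 20 hr of 700 uM copper sulfate induction at ambient temperature.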
# Nuclear receptor ROR-gamma (Mus musculus), sequence (P51450 whole entry, looked up): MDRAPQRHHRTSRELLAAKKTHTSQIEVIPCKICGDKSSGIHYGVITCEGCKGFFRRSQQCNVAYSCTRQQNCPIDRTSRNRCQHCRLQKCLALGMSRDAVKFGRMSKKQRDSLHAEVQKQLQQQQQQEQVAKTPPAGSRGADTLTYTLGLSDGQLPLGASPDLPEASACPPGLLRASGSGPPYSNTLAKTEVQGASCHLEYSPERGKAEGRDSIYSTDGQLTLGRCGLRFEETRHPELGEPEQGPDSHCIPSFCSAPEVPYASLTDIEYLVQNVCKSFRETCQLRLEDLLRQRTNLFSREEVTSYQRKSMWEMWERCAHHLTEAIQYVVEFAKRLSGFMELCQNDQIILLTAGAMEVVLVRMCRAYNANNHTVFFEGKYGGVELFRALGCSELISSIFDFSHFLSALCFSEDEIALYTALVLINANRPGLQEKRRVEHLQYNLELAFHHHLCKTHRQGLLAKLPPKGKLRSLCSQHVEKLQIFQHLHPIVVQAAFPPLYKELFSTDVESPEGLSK
SMILES,"activity change, negative = inhibition",Potency
CCOC(=O)c1sc(NC(=O)c2sc(C)nc2C)nc1C,6.4%,–
COC(=O)c1ccc2nc(Nc3nc4ccc(F)cc4s3)sc2c1,–,0.315 µM (active)
COc1ccc(C(=O)Nc2ccc(NC(=O)c3cccs3)cn2)cc1,-1.79%,–
Clc1ccccc1/C=N/NC1=Nc2cccc3cccc1c23,–,0.199 µM (active)
O=C(O)/C=C/C(=O)Nc1ccccc1SC(F)(F)F,4.2%,–
O=C(NCC1CCCO1)C(C(=O)c1ccccc1)n1ccccc1=O (stereo not given),-18.7%,–
COc1ccc(-c2cc(C(F)(F)F)nc(S(=O)(=O)CCCC(=O)Nc3cccnc3Cl)n2)cc1OC,–,11.2 µM (active)
Cc1ccccc1NC(=O)CCN1CCN(C)CC1,8.95%,–
O=C1NC2=C(C(=O)CCC2)C(c2ccccc2)N1 (stereo not given),2.63%,–
CC(C)(C)S(=O)(=O)c1cnc2c(-c3ccc(Cl)cc3)cnn2c1N,–,4.45 µM (active)
Cc1ccc(OCCn2cc(C(=S)N3CCCC3)c3ccccc32)cc1C,–,12.5 µM (active)
Cc1cc(NCc2ccccn2)n2ncc(-c3ccc(Cl)cc3)c2n1,–,0.199 µM (active)
CCOC(=O)[C@@H]1[C@H]2COc3cc(OC)ccc3[C@@H]2N2C(=O)N(c3ccc(C)cc3)C(=O)[C@@]12C,–,14.1 µM (active)
Cc1cc(NC(=S)NC(=O)/C=C/c2ccc(S(=O)(=O)N3CCOCC3)cc2)ccc1Br,–,7.05 µM (active)
Cc1cc(NC(=O)CN2CCOCC2)n(-c2nc3ccccc3s2)n1,–,15.8 µM (active)
O=C1CC(c2ccc(F)cc2)CC(O)=C1C1NCCc2ccccc21 (stereo not given),5.11%,–
CC(C)(C)c1ccc(-c2noc(CCC(=O)Nc3cccnc3)n2)cc1,–,0.0996 µM (active)
S=c1[nH]nc(-c2ccc(Br)cc2)n1-c1ccc2c(c1)OCCO2,–,1.58 µM (active)
COc1ccc(OCC(=O)NNc2nc3ccccc3s2)cc1,–,14.1 µM (active)
Cc1nn(-c2ccccc2)c(C)c1C(=O)Nc1nnc(-c2ccco2)o1,–,0.996 µM (active)
CC(=O)c1cccc(N(CC(=O)Nc2ccccc2C(=O)N2CCCC2)S(C)(=O)=O)c1,0.355%,–
CC(C)CC(=O)NS(=O)(=O)c1ccc(N)cc1,2.46%,–
O=S(=O)(NCc1ccccn1)C(F)(F)F,–,7.05 µM (active)
N=C1S/C(=C\c2ccco2)C(=O)N1c1nccs1,–,0.141 µM (active)
CCN(CC)c1ccc2cc(-c3nc4ccccc4[nH]3)c(=O)oc2c1,–,3.97 µM (active)
Cc1ccc2nc(-c3ccc(NC(=O)COC(=O)c4ccc(=O)[nH]c4)cc3)sc2c1,–,1.41 µM (active)
CCn1cc(C(=O)O)c(=O)c2cc(F)c(N3CCN(C(=S)NC(=O)c4ccccc4C)CC3)cc21,-24.2%,–
Cc1ccc(C)c(/C=N/n2cc(-c3ccccc3)[nH]c2=S)c1,–,0.791 µM (active)
CCOc1ccc2nc(NC(=O)c3cnccn3)sc2c1,–,3.15 µM (active)
CC(C)(C)S(=O)(=O)c1cnc2c(-c3ccsc3)cnn2c1N,–,22.3 µM (active)
